Data taken from PubChem BioAssay (NCI).
Where “and” joins values, the source holds several entries; their conditions need not be identical. Equal entries are not always repeated. The panel holds about 83,000 compounds, 20% with a hit somewhere; the sample as a whole holds those more often.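 Activity criterion: percent growth below 10, measured after cells in 96-well plates were exposed to a single compound concentration for 48 hours.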 Values without a mark were called inactive. Calls of active or inactive are those of the source.

Each compound was assayed on MDA-MB-468 breast (assay: NCI-60 one-dose screen, 48 h (100 = growth as untreated, 0 = no growth, -100 = all killed)). Conditions: 10 µM unless noted.
With `c1cc2ccc3cc2cc1CNCCOCCNCc1ccc2ccc(cc2c1)CNCCOCCNC3` the growth was -68% (active). `O=C(NCCN1CCCC1)n1cc(-c2ccncc2)c(-c2cc(O)cc(Cl)c2)n1` was tested, and the growth was 75.8%. In the case of `O=C(/C=C/c1ccccc1)c1ccc(-n2cc(CN3CCN(c4cc5c(cc4F)c(=O)c(C(=O)O)cn5C4CC4)CC3)nn2)cc1`, the growth is reported as 66%. For `O=C(Cc1ccccc1)NNc1nc(Cl)nc(N2CCN(C(c3ccccc3)c3ccccc3)CC2)n1`, the growth was 38.2%. With `C/C(=C(/c1ccc(Cl)cc1)c1ccc(OCCN2CCCC2)cc1)c1ccccc1` the growth was 62.4%. With `CN(C)C1CCN(C(=O)c2ccc(NC(=O)Nc3ccc(-c4nc(N5CCOCC5)c5cccn5n4)cc3)cc2)CC1` the growth was -60.1% (active). With `Cc1cc(=O)oc2cc(OC(=O)N3CCN(C)CC3)ccc12` the growth was 107%. For `COc1cccc(C(=O)Nc2ccc(CN3CCc4nc5cc(OC)c(OC)cc5cc43)cc2)c1`, the growth was 63.6%. `Clc1ccc(-c2cn3cc(Cc4ccc(Cl)c(Cl)c4)sc3n2)cc1` gave a growth of 80.5%. With `CC(=O)N(O)CCCCCNC(=O)CCC(=O)N(O)CCCCCNC(=O)CCC(=O)N(O)CCCCCN(CCCCCCCCCC[P+](c1ccccc1)(c1ccccc1)c1ccccc1)CCCCCCCCCC[P+](c1ccccc1)(c1ccccc1)c1ccccc1` the growth was -42.6% (active). With `COc1cc(C(=O)c2c(-c3ccccc3)oc3c(OC)cccc23)cc(OC)c1O` the growth was 4.03% (active). In the case of `Nc1ncc(-c2ccc3ncnc(N4CCc5cc(F)c(F)cc54)c3c2)cn1`, the growth is reported as 4.19% (active). For `Cc1c2c(c(C)c3c1oc1cc(O)ccc13)C(=O)N(CCN1CCCCC1)C2=O`, the growth was 100%. With `Clc1ccccc1-c1cnn2cc(-c3ccccc3)cnc12` the growth was 90.8%. With `COc1ccc(CCN(C)CCCC(C#N)(c2ccc(OC)c(OC)c2)C(C)C)cc1OC` (centres undefined) the growth was 97.9% and 89.5%. With `CCCCC(CC)CN=C(N)NC(N)=NCCCCCCN=C(N)NC(N)=NCC(CC)CCCC` (centres undefined) the growth was -85.7% (active). With `N=C(N)c1ccc(-c2ccc(-c3ccccc3)s2)cc1` the growth was -39.2% (active). In the case of `O=C(Nc1ccc(-c2nc(N3CCOCC3)c3cccn3n2)cc1)Nc1cccnc1`, the growth is reported as -37.9% (active). `Cc1nn2c(/C=C3/C(=O)Nc4ccc(Cl)cc43)c(-c3ccccc3)nc2s1` gave a growth of 35.7%. Compound `C1CCc2onc(-c3noc4c3CCCCC4)c2CC1` has a growth of 108%. `Oc1ccc(-c2cnc(-c3ccccc3)[nH]2)c(O)c1` showed a growth of 109%. In the case of `CCN1CCN(C(=O)[C@]23CCC(C)(C)C[C@@H]2C2=CC[C@@H]4[C@@]5(C)C/C(=C/c6cccnc6)C(=O)C(C)(C)[C@@H]5CC[C@@]4(C)[C@]2(C)CC3)CC1`, the growth is reported as -6.42% (active). Work on `c1ccc(-c2oc(-c3ccccc3)c3ccccc23)cc1` yielded a growth of 109%. Work on `O=C(Nc1c(Cl)cc(Cl)cc1Cl)ON=C1CCCCC1` yielded a growth of 96.7%. For `Cc1cc(-c2nc3ccccc3s2)ccc1NC(=O)COc1ccc(Cl)cc1`, the growth was -39% (active). In the case of `CN[C@@H]1C(OC2[C@H](O[C@H]3[C@H](O)[C@@H](O)[C@H](N=C(N)N)[C@@H](O)[C@@H]3N=C(N)N)OC(C)[C@]2(O)CO)OC(CO)C(O)C1O` (some centres undefined), the growth is reported as 108%. Work on `COC(=O)c1ccc2[nH]c(O)c(C(=Nc3ccc(N(C)C(=O)CN4CCN(C)CC4)cc3)c3ccc4c(c3)OCO4)c2c1` yielded a growth of 38.3%. Compound `Cc1cccc2c1NC(=O)[C@@]21[C@H](C(=O)c2ccccc2)[C@]2(C(=O)Nc3ccccc32)[C@H]2CCCN21` has a growth of 22.2% [100 µM]. With `COC1/C=C/OC2(C)Oc3c(C)c(O)c4c(O)c(c(/C=N/N(c5ccccc5)c5ccccc5)c(O)c4c3C2=O)NC(=O)C(C)=C/C=C/C(C)C(O)C(C)C(O)C(C)C(OC(C)=O)C1C` (centres undefined) the growth was -44.7% (active). For `CCOC(=O)c1csc(NC(=O)CSc2nc3sc4c(c3c(=O)n2-c2ccc(Cl)cc2)CCCC4)n1`, the growth was 102%. With `COc1ccc(-c2ccc(-c3ccc(C(=N)N)cn3)s2)cc1OC` the growth was 92.6%. `COc1ccc(Nc2ncc(Br)c(NCCCNC(=O)C3CCCC3)n2)cc1` gave a growth of 54.5%. `CC(C)(C)c1ccc(S(=O)(=O)Oc2ccc3c4c(c(=O)oc3c2)CCCCC4)cc1` gave a growth of 23.9%. For `O=C(N/N=C/c1cc2ccccc2n2nnnc12)Nc1ccccc1`, the growth was 98.3%.
